Values joined by “and” are separate entries in the source; they are usually repeats but may differ in a detail not shown here. Equal values may be shown once. Out of some 5,500 compounds screened, about 2,000 (36%) were called active. Another 18% or so got no clear call; they are omitted. No stated cut-off is given here; in the data, active means normalized growth mostly below about 0.91 (no sharp cut-off); inconclusive means no clear call, values can overlap the other calls; inactive means mostly above about 0.92. This is one part of the list.
Experiment: chemical genetic growth profiling, strain panel (AID 1159580);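 further: tested at 20 µM; growth read once vehicle control cultures reached saturation at 30 °C; 1 = growth at the plate median or of vehicle wells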
Details: S. cerevisiae deletion strains, growth OD

Measured: normalized growth

CN1CCC[C@@H]1CCO[C@](C)(c1ccccc1)c1ccc(Cl)cc1
inactive: locus YAL013W, strain DEP1, stronger effect = lower value 0.998 | locus YAL030W, strain snc1, stronger effect = lower value 1 | locus YBL061C, strain skt5, stronger effect = lower value 0.998 | locus YBR009C, strain hhf1, stronger effect = lower value 0.957 | locus YBR023C, strain chs3, stronger effect = lower value 0.949 | locus YBR171W, strain sec66, stronger effect = lower value 0.997 | locus YBR229C, strain ROT2, stronger effect = lower value 1.01 | locus YBR231C, strain swc5, stronger effect = lower value 0.984 | locus YBR279W, strain paf1, stronger effect = lower value 0.964 | locus YCL011C, strain gbp2, stronger effect = lower value 0.959 | locus YCL016C, strain dcc1, stronger effect = lower value 0.968 | locus YCL029C, strain bik1, stronger effect = lower value 0.991 | locus YCL069W, strain vba3, stronger effect = lower value 0.969 | locus YCR088W, strain abp1, stronger effect = lower value 0.999 | locus YDL005C, strain med2, stronger effect = lower value 1 | locus YDL035C, strain GPR1, stronger effect = lower value 0.913 | locus YDL040C, strain nat1, stronger effect = lower value 1 | locus YDL074C, strain BRE1, stronger effect = lower value 0.817 | locus YDL101C, strain DUN1, stronger effect = lower value 1.01 | locus YDL134C, strain PPH21, stronger effect = lower value 1.01 | locus YDL185W, strain tfp1, stronger effect = lower value 0.99 | locus YDL192W, strain arf1, stronger effect = lower value 1.01 | locus YDR001C, strain nth1, stronger effect = lower value 1.02 | locus YDR069C, strain doa4, stronger effect = lower value 0.955 | locus YDR101C, strain arx1, stronger effect = lower value 0.988 | locus YDR150W, strain NUM1, stronger effect = lower value 1.02 | locus YDR159W, strain sac3, stronger effect = lower value 1.01 | locus YDR162C, strain NBP2, stronger effect = lower value 0.993 | locus YDR195W, strain ref2 1.08 | locus YDR297W, strain sur2, stronger effect = lower value 0.998 | locus YDR318W, strain mcm21, stronger effect = lower value 0.984 | locus YDR334W, strain swr1, stronger effect = lower value 1.01 | locus YDR335W, strain msn5, stronger effect = lower value 0.987 | locus YDR392W, strain spt3, stronger effect = lower value 0.866 | locus YDR502C, strain sam2, stronger effect = lower value 0.97 | locus YEL003W, strain gim4, stronger effect = lower value 0.952 | locus YEL037C, strain rad23, stronger effect = lower value 0.993 | locus YEL061C, strain CIN8 (second series), stronger effect = lower value 1 | locus YEL061C, strain CIN8, stronger effect = lower value 1 | locus YER016W, strain bim1, stronger effect = lower value 0.992 | locus YER110C, stronger effect = lower value 0.999 | locus YER111C, strain swi4, stronger effect = lower value 1.02 | locus YER155C, strain BEM2, stronger effect = lower value 1.03 | locus YER167W, strain BCK2, stronger effect = lower value 1 | locus YGL078C, strain dbp3, stronger effect = lower value 0.99 | locus YGL086W, strain mad1, stronger effect = lower value 0.973 | locus YGL167C, strain pmr1, stronger effect = lower value 1.02 | locus YGL173C, strain kem1, stronger effect = lower value 0.955 | locus YGL227W, strain vid30, stronger effect = lower value 0.996 | locus YGL240W, strain doc1, stronger effect = lower value 0.919 | locus YGL248W, strain PDE1, stronger effect = lower value 1.01 | locus YGL253W, strain hxk2, stronger effect = lower value 0.916 | locus YGR078C, strain PAC10, stronger effect = lower value 0.95 | locus YHR013C, strain ard1, stronger effect = lower value 0.856 | locus YHR079C, strain IRE1 (second series), stronger effect = lower value 0.994 | locus YHR079C, strain IRE1, stronger effect = lower value 0.992 | locus YHR094C, strain hxt1, stronger effect = lower value 0.994 | locus YHR129C, strain ARP1, stronger effect = lower value 1.01 | locus YHR142W, strain chs7, stronger effect = lower value 0.884 | locus YHR200W, strain rpn10, stronger effect = lower value 1 | locus YIL066C, strain RNR3, stronger effect = lower value 0.978 | locus YIL073C, strain SPO22, stronger effect = lower value 0.904 | locus YIL125W, strain kgd1, stronger effect = lower value 0.999 | locus YIR030C, strain dcg1, stronger effect = lower value 0.993 | locus YJL092W, strain hpr5, stronger effect = lower value 0.982 | locus YJL095W, strain BCK1 (second series), stronger effect = lower value 0.923 | locus YJL115W, strain asf1, stronger effect = lower value 0.999 | locus YJL129C, strain trk1, stronger effect = lower value 0.921 | locus YJL134W, strain LCB3, stronger effect = lower value 1.01 | locus YJL154C, strain vps35, stronger effect = lower value 0.996 | locus YJL164C, strain tpk1, stronger effect = lower value 0.937 | locus YJL166W, strain qcr8, stronger effect = lower value 0.94 | locus YJL168C, strain set2, stronger effect = lower value 1 | locus YJL187C, strain SWE1 (second series), stronger effect = lower value 0.987 | locus YJL187C, strain SWE1, stronger effect = lower value 0.992 | locus YJR043C, strain POL32, stronger effect = lower value 1.03 | locus YJR066W, strain TOR1, stronger effect = lower value 0.97
0.843 (active) and 0.985 (inactive): locus YHR030C, strain SLT2, stronger effect = lower value
0.745 (active) and 0.991 (inactive): locus YJL095W, strain BCK1, stronger effect = lower value
active: locus YAL021C, strain ccr4, stronger effect = lower value 0.88 | locus YAL026C, strain drs2, stronger effect = lower value 0.62 | locus YBR021W, strain FUR4, stronger effect = lower value 0.671 | locus YDR137W, strain rgp1, stronger effect = lower value 1.24 [resistant] | locus YDR388W, stronger effect = lower value 0.911 | locus YER015W, strain faa2, stronger effect = lower value 0.798 | locus YER155C, strain BEM2 (second series), stronger effect = lower value 0.818 | locus YFR010W, strain ubp6, stronger effect = lower value 0.898 | locus YGR135W, strain pre9, stronger effect = lower value 0.879 | locus YGR229C, strain SMI1, stronger effect = lower value 0.491 | locus YGR252W, strain gcn5, stronger effect = lower value 0.688 | locus YHR027C, strain rpn1, stronger effect = lower value 0.904

— PubChem BioAssay AID1159580 (chemical genetic matrix, 2015)
